# In the library only some 4.2% were active in any assay of this set; here they are far more common.
# Mtb FBA inh: inhibits M. tuberculosis FBA enzyme; purified M. tuberculosis FBA, fluorescence read-out; AID 588726; hit rate 2.3% among 360,000; inhibition, % at 1 µM; in the data active = inhibition above about 27%;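 note: 0% = vehicle and 100% = reference inhibitor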
# BJeLR viability: BJeLR cell viability loss; BJeLR (HRASV12) viability, CellTiter-Glo ATP luminescence, 48 h; hit rate 0.17% among 300,000; AID 1554; inhibition, % (no concentration beside the values); in the data active = inhibition above about 50%
# GDH-TPI inh: GDH-TPI coupled enzyme inhibition counter-screen | AID 588335 | GDH-TPI coupled enzyme counterscreen, NADH absorbance | inhibition, % at 4.8 µM | hit rate 1.2% among 360,000; in the data active = inhibition above about 30%;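 note: 0% = DMSO wells and 100% = wells lacking the enzyme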
# RecA intein inh: inhibitors of M. tuberculosis RecA intein splicing. hit rate 0.75% among 290,000. inhibition, % (no concentration beside the values). cell-free RecA intein splicing, fluorescence. P9WHJ3; in the data active = inhibition above about 30%;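 note: 0% = vehicle wells and 100% = reference inhibitor control wells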
# PrPC TRFRET: inhibitors of human cell surface prion protein PrPC; TR-FRET read-out; AID 720596; hit rate 0.43% among 370,000; P04156; inhibition, % at 13.8 µM; in the data active = inhibition above about 24%; note: 0% = median of the test wells and 100% = reference compound wells
# * marks the source's active call; other numbers are inactive results; i = inactive; . = no result given; + = active, no number; ! = repeats disagree.
SMILES,Mtb FBA inh,BJeLR viability,GDH-TPI inh,RecA intein inh,PrPC TRFRET
Cc1ccc(NC(=O)CCS(=O)(=O)c2ccccc2)c(C)c1,.,.,.,.,-3
O=C1C2C3C=CC(CC3)C2C(=O)N1/N=C/c1ccc(O)cc1 (centres undefined),-2,-8,32*,0,2
O=Cc1coc2c(ccc3ccccc32)c1=O,.,-8,.,-5,.
CCCCCCCCN=Cc1c(O)[nH]c(=O)[nH]c1=O,0,-7,4,-1,5
S=C(NCc1ccccc1)N/N=C/c1cccs1,17,-10,34*,5,11
COc1ccc(CNC(=O)c2cccc(S(=O)(=O)N3CCN(C)CC3)c2)cc1,-2,2,-8,2,-2
O=C(OCCN1CCN(C2CN(Cc3cn(Cc4ccccc4Cl)nn3)S(=O)(=O)C2)CC1)c1cc2ccccc2o1 (centres undefined),.,.,.,.,-3
N#Cc1c(C(F)(F)F)cc(-c2ccccc2Cl)[nH]c1=O,145*,2,10,1,2
Cc1c(CC(=O)N2CCN(C(=O)C3COc4ccccc4O3)CC2)c(=O)oc2cc(O)ccc12 (centres undefined),+,5,13,-22,5
Cc1cccc2c1-c1sc(C(=O)Nc3cccc([N+](=O)[O-])c3C)cc1CO2,7,13,14,-1,2
O=C(N/N=C/c1ccc(Cl)s1)c1ccccc1[N+](=O)[O-],0,-7,31*,-2,-8
CCOC(=O)c1cn2ccc(C)cc2n1,5,10,-3,0,3
COC(=O)/C=C1\S/C(=N/N=C/c2ccccc2)NC1=O,-3,14,46*,-6,-3
COC(=O)N/N=C\C=C\c1ccc2c(c1)OCO2,3,-1,44*,-2,-5
O=C1N/C(=N/O)S/C1=C/c1cccc([N+](=O)[O-])c1,3,2,26,0,-21
O=C(/C=C/c1ccco1)Nc1sc2c(c1C(=O)O)CCC2,-3,9,24,4,-19
Cc1ccc(CNC(=O)C2CCCN(S(=O)(=O)c3c(C)noc3/C=C/N(C)C)C2)cc1 (centres undefined),2,7,52*,0,-2
CCOC(=O)c1ccc(-c2ccc(/C=N/NC(=O)CN(c3ccccc3Br)S(C)(=O)=O)o2)cc1,6,-4,32*,-2,-4
Cc1ccc2c(CN3CCN(Cc4ccccc4)CC3)cc(=O)oc2c1,0,7,6,-1,-7
CCCOc1ccc(C2C(C(=O)OC)=CN(CCOC)C=C2C(=O)OC)cc1,+,1,-3,-115,0
COC(=O)c1c(NC(=O)c2cnccn2)sc2c1CCC2,-9,-2,3,-1,6
NC(=O)CC(NC(=O)OCc1ccccc1)C(=O)O (centres undefined),1,7,0,0,0
O=C(c1cccs1)c1no[n+]([O-])c1C(=O)c1cccs1,-2,71*,2,5,.
CC(COc1ccc(C#N)cc1)CN1CCC(C(O)(c2ccccc2)c2ccccc2)CC1 (centres undefined),.,.,.,.,-13
Cc1oc2c(c(C)cc3oc(=O)c(CC(=O)N[C@@H](C)C(=O)O)c(C)c32)c1C,16,4,2,2,-1
SMILES,Mtb FBA inh,BJeLR viability,GDH-TPI inh,RecA intein inh,PrPC TRFRET
CCOc1ccc(NC(=O)c2ccc(NC(=O)c3cn4c5c(c(N6CCN(C)CC6)c(F)cc5c3=O)OCC4C)cc2)cc1 (centres undefined),8,-5,2,0,7
COc1cc(OC)c(N(C)S(=O)(=O)c2cccc(C(=O)Nc3nccs3)c2)cc1Cl,-2,.,0,.,-3
Cc1ccc(C2C(=O)c3ccccc3C2=O)cc1,-2,15,4,4,-9
O=C(N/N=C/c1ccc(-c2ccccc2[N+](=O)[O-])o1)[C@H]1C[C@@H]1c1ccccc1,0,-4,1,42*,-6
Cc1c2c(n3c(nc4ccccc43)c1C#N)N(CCN1CCOCC1)CC2,+,5,10,-205,-11
N#Cc1c(C(F)(F)F)cc(C2CC2)[nH]c1=O,+,4,24,-1,8
[O-]/C(=C(\C(=S)Nc1cccc2ccccc12)[n+]1ccccc1)c1ccc(OC(F)F)cc1,5,.,-8,.,-3
O=C(Nc1ccc(F)cc1)OCCN1C(=O)CCC12CCC(c1ccccc1)CC2 (centres undefined),.,.,.,.,-6
COc1ccc(/C=N/Nc2nc(C)c([N+](=O)[O-])c(N(C)c3ccccc3)n2)cc1OC,-3,-2,45*,-1,0
CCOC(=O)c1c(N)n(C2CC(C)(C)NC(C)(C)C2)c2nc3ccccc3nc12,154*,0,23,-206,.
CCN(CC)c1ccc(/C=N/NC(=O)Cc2ccc(OC)c(OC)c2)cc1,26,-9,46*,2,-4

# High-throughput results from PubChem BioAssay.
